In the supplement of paper PMC8728848:
This excerpt belongs to a sample that is enriched for the strongest signals.

Columns and labels:
Assay in all cases: glycan array binding signal (z-score within array); higher = stronger binding
Details in all cases: glycan notation: IUPAC condensed, linker removed
[1] = target: Gal(b1-4)GlcNAc(b1-3)Gal(b1-4)[Fuc(a1-3)]GlcNAc(b1-3)Gal(b1-4)[Fuc(a1-3)]GlcNAc
Method in brief: (§1)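 From the Consortium for Functional Glycomics database, 3228 arrays were curated, keeping only those whose protein sequence was available. Binding is given as a within-array Z-score averaged across arrays sharing a protein sequence and across linkers. Negative Z-scores can be read as non-binding.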

[2] = target: Gal(b1-4)GlcNAc(b1-3)[Fuc(a1-3)GlcNAc(b1-6)]Gal(b1-4)Glc
Method in brief: as §1

Gal3S(b1-4)GlcNAc = target: Gal3S(b1-4)GlcNAc
Method in brief: as §1

[3] = target: GalNAc(a1-3)GalNAc(b1-3)Gal(a1-4)Gal(b1-4)Glc
Method in brief: as §1

[4] = target: GalNAc(b1-3)Gal(a1-4)Gal(b1-4)GlcNAc
Method in brief: as §1

[5] = target: GlcNAc(b1-2)Man(a1-3)[GlcNAc(b1-4)][GlcNAc(b1-2)Man(a1-6)]Man(b1-4)GlcNAc(b1-4)[Fuc(a1-6)]GlcNAc
Method in brief: as §1

[6] = target: GlcNAc(b1-2)[GlcNAc(b1-4)]Man(a1-3)[GlcNAc(b1-4)][GlcNAc(b1-2)Man(a1-6)]Man(b1-4)GlcNAc(b1-4)GlcNAc
Method in brief: as §1

[7] = target: GlcNAc(b1-3)Gal(b1-4)GlcNAc(b1-3)[GlcNAc(b1-3)Gal(b1-4)GlcNAc(b1-3)]GalNAc
Method in brief: as §1

GlcNAc(b1-3)GalNAc = target: GlcNAc(b1-3)GalNAc
Method in brief: as §1

[8] = target: GlcNAc(b1-4)GlcNAc(b1-4)GlcNAc(b1-4)GlcNAc(b1-4)GlcNAc
Method in brief: as §1

Man(a1-3)[Man(a1-6)]Man = target: Man(a1-3)[Man(a1-6)]Man
Method in brief: as §1

Neu5Ac(a2-3)Gal = target: Neu5Ac(a2-3)Gal
Method in brief: as §1

[9] = target: Neu5Ac(a2-3)Gal(b1-3)GalNAc(b1-3)Gal(a1-4)Gal(b1-4)Glc
Method in brief: as §1

[10] = target: Neu5Ac(a2-3)Gal(b1-3)GlcNAc(b1-2)Man(a1-3)[GlcNAc(b1-4)][Neu5Ac(a2-3)Gal(b1-3)GlcNAc(b1-2)Man(a1-6)]Man(b1-4)GlcNAc(b1-4)GlcNAc
Method in brief: as §1

[11] = target: Neu5Ac(a2-3)Gal(b1-3)[Fuc(a1-4)]GlcNAc
Method in brief: as §1

[12] = target: Neu5Ac(a2-3)Gal(b1-4)GlcNAc(b1-3)Gal(b1-4)GlcNAc
Method in brief: as §1

[13] = target: Neu5Ac(a2-3)Gal(b1-4)GlcNAc(b1-3)Gal(b1-4)GlcNAc(b1-3)Gal(b1-4)GlcNAc
Method in brief: as §1

[14] = target: Neu5Ac(a2-3)Gal(b1-4)GlcNAc(b1-3)Gal(b1-4)GlcNAc(b1-3)GalNAc
Method in brief: as §1

[15] = target: Neu5Ac(a2-3)Gal(b1-4)[Fuc(a1-3)]GlcNAc(b1-6)[Neu5Ac(a2-3)Gal(b1-3)]GalNAc
Method in brief: as §1

Neu5Ac(a2-6)Gal(b1-4)Glc = target: Neu5Ac(a2-6)Gal(b1-4)Glc
Method in brief: as §1

[16] = target: Neu5Ac(a2-6)Gal(b1-4)GlcNAc(b1-2)Man(a1-3)[GlcNAc(b1-4)][Neu5Ac(a2-6)Gal(b1-4)GlcNAc(b1-2)Man(a1-6)]Man(b1-4)GlcNAc(b1-4)GlcNAc
Method in brief: as §1

[17] = target: Neu5Ac(a2-6)Gal(b1-4)GlcNAc(b1-2)Man(a1-3)[Man(a1-6)]Man(b1-4)GlcNAc(b1-4)GlcNAc
Method in brief: as §1

[18] = target: Neu5Ac(a2-6)Gal(b1-4)GlcNAc(b1-6)[Gal(b1-3)]GalNAc
Method in brief: as §1

[19] = target: Neu5Ac(a2-8)Neu5Ac(a2-3)Gal(b1-3)GalNAc(b1-4)[Neu5Ac(a2-3)]Gal(b1-4)Glc
Method in brief: as §1

[20] = target: Neu5Ac(a2-8)Neu5Ac(a2-3)Gal(b1-4)GlcNAc
Method in brief: as §1

[21] = target: Neu5Gc(a2-3)Gal(b1-4)GlcNAc
Method in brief: as §1

[22] = target: Neu5Gc(a2-3)Gal(b1-4)GlcNAc(b1-3)Gal(b1-4)GlcNAc(b1-2)Man(a1-3)[Neu5Gc(a2-3)Gal(b1-4)GlcNAc(b1-3)Gal(b1-4)GlcNAc(b1-2)Man(a1-6)]Man(b1-4)GlcNAc(b1-4)GlcNAc
Method in brief: as §1

[23] = target: Neu5Gc(b2-6)Gal(b1-4)GlcNAc
Method in brief: as §1

B1: PX9961V-pdi-562-26-562 (Parabacteroides distasonis) (protein)
chain: EIFSEITTDNYYQNSNNIYAALVNNYAKAFSTGWSDARYFLQEVTADQLMIPTRGKHGYNGGEYVRLHEHKWTVEENFVYNGWAAPFQGIALCNNTLSDFENLDFSTFKLTEETKNEYIAELRALRVWNYMFLIDFFRHVPIVTDIEEVKAQSTPLEVFNFMESELLAILPDLPKNRGVSRFDQAGVASILVRLYLNAEKWIGISKYDECEQMAQAILDGKYGEYSIDPDYRGPFRSGINGYRSKENIMEFAIKKNYFEASWLYNMWMHYQDRYSLDNDWQGWNGGNLAPSRDLYGNLYQDKLGMPFEKFPDGDIRKKAFRVISNDGDYEGFFLMGTQYKFDYEKGYGFTDEVITGTEEYNGKPLVYVDQVGRFSEGETGLAKGSHVIYGEENTGYRLIKFPWLPQSKDLFQMNSIPEIRLAEIYYSLAECKYRSGDKIGAARLLDVVRKRYYKAEDWSKFSYESNISKLTDDEFVDELGREFIGERHRRIDLIRWNRFSEGAWWDKTPDATNQDVFPIPYRALNANPLLKQTTAGF
- glycan array binding signal (z-score) [1]: -0.412
- glycan array binding signal (z-score) [2]: -0.429
- glycan array binding signal (z-score) (Gal3S(b1-4)GlcNAc): -0.447
- glycan array binding signal (z-score) [3]: -0.432
- glycan array binding signal (z-score) [4]: -0.339
- glycan array binding signal (z-score) [5]: -0.145
- glycan array binding signal (z-score) [6]: -0.324
- glycan array binding signal (z-score) [7]: -0.471
- glycan array binding signal (z-score) (GlcNAc(b1-3)GalNAc): -0.21
- glycan array binding signal (z-score) [8]: 0.049
- glycan array binding signal (z-score) (Man(a1-3)[Man(a1-6)]Man): -0.443
- glycan array binding signal (z-score) (Neu5Ac(a2-3)Gal): -0.711
- glycan array binding signal (z-score) [9]: -0.516
- glycan array binding signal (z-score) [10]: 0.213
- glycan array binding signal (z-score) [11]: -0.598
- glycan array binding signal (z-score) [12]: -0.53
- glycan array binding signal (z-score) [13]: -0.516
- glycan array binding signal (z-score) [14]: -0.319
- glycan array binding signal (z-score) [15]: 2.66
- glycan array binding signal (z-score) (Neu5Ac(a2-6)Gal(b1-4)Glc): -0.644
- glycan array binding signal (z-score) [16]: -0.373
- glycan array binding signal (z-score) [17]: -0.231
- glycan array binding signal (z-score) [18]: -0.27
- glycan array binding signal (z-score) [19]: -0.606
- glycan array binding signal (z-score) [20]: -0.574
- glycan array binding signal (z-score) [21]: 0.017
- glycan array binding signal (z-score) [22]: -0.054
- glycan array binding signal (z-score) [23]: -0.322
